The source of these data is PubChem BioAssay AID485344 (National Center for Advancing Translational Sciences (NCATS), 2010).

As usually defined, the inhibition is the relative decrease from the control value, in per cent.

The campaign covered roughly 340,000 compounds. About 6,900 (2%) were called active. Only a selection was taken, and actives are over-represented in it overall. Values without a mark were called inactive. No stated cut-off is given here; in the data, active means inhibition above about 30%; inactive means below that, where a call was filed.

Sequence of D(2) dopamine receptor (Homo sapiens) (P14416 whole entry, looked up): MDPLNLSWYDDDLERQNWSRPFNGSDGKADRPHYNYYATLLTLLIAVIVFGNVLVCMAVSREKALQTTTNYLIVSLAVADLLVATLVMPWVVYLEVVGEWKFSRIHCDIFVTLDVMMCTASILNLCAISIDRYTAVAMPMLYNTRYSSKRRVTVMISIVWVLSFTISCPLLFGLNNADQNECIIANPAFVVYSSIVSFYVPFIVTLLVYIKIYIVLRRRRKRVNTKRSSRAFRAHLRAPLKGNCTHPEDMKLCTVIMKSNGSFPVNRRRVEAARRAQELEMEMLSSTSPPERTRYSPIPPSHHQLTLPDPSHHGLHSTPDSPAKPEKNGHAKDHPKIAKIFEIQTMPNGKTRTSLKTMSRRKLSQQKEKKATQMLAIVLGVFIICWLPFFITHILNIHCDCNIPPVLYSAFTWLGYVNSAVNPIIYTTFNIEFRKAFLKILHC

The target in the assay is D(2) dopamine receptor (Homo sapiens) (UniProt P14416). Briefly: HTS Assay for Allosteric Antagonists of the Human D2 Dopamine Receptor: Primary Screen for Antagonists. Further: 0% is about no effect. The following applies: HEK293 TREx D2 cells, calcium flux, dopamine EC80; at 10 µM; stronger effect = higher value. In short, it runs like this:
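Tetracycline-induced HEK293 TREx cells expressing D2 receptor forced-coupled to calcium signalling, loaded with no-wash calcium dye. Compounds added and calcium flux read 180 s, then dopamine added at EC80 and read a further 180 s.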
On the technique in general: Calcium flux is commonly read through the fluorescence of an indicator in the cells.
Turning to `CC(C)(C)c1ccc(S(=O)(=O)N2CCN(C(=O)c3ccc4c(c3)C(=O)N(Cc3ccncc3)C4=O)CC2)cc1`, the inhibition was -6.14%. For `COC(=O)CNS(=O)(=O)c1ccc(Cc2ccc(S(=O)(=O)NCC(=O)OC)cc2)cc1` the value was 41.3% (active); for `CC(C)(C)NC(=O)C(c1ccc(Cl)cc1)N(CCO)C(=O)c1snc(C(N)=O)c1N` (stereo not drawn), -7.69%.

On to `Cn1c(-c2ccc(C(F)(F)F)cc2)cc2onc(-c3ccccc3)c2c1=O`, for which the inhibition is 8.4%.

For the compound `CN1C(C(=O)NCC2CC2)CC2Cn3c(nc4ccccc43)C21` (stereo not drawn), the inhibition was 6.56%. For `CCOC(=O)CNC(=O)CSc1nnc(COc2ccc(Cl)cc2)n1CC` the value was 32.9% (active); for `COCCNc1nnc(SCC(=O)NNC(=O)c2ccco2)s1`, -27.3%. For `Cc1ccc(C(C)C)cc1OCCN1CCCC1` the value was -14.6%; for `COc1cccc2[nH]c(C(=O)NCCc3ccccc3)cc12`, -14.1%; for `CCN(CC)S(=O)(=O)c1ccc(OC)c(NC(=O)CCc2c(C)noc2C)c1`, 5.64%. The value for `C/C(=N\NC(=O)CC(C)C)c1c(C(F)(F)F)[nH]n(-c2nc3ccccc3s2)c1=O` was -4.59%. For the compound `CS(=O)(=O)c1ccc2nc(NC(=O)CN3CCCCCC3)sc2c1`, the inhibition is -16.3%. For `COc1cc(/C=N/NC(=O)Cc2ccccc2)cc(OC)c1OC` the value was 1.38%. The value for `O=C(C1CCC1)N1CCN(S(=O)(=O)c2ccc([N+](=O)[O-])cc2)CC1` was -8.41%. The value for `CCOC(=O)c1c(C)[nH]c(C2=NNC(=NC(C)COC)SC2)c1C` (stereo not drawn) was 36% (active); that for `O=C(/C=C/c1cccc([N+](=O)[O-])c1)OCC(=O)N1CCOCC1` was 13.9%. As to `C[C@H](NC(=O)c1ccccc1Cl)C(=O)OCC(=O)N1CCN(c2ccccc2)CC1`, the inhibition was 8.27%. Take `CCOc1ncccc1C(=O)OCC(=O)c1c[nH]c2ccccc12`: the inhibition was 12.3%. For `Cc1cc(C)c(C#N)c(SCC(=O)N(CC(C)C)C2CCS(=O)(=O)C2)n1` (stereo not drawn) the value was 6.67%; for `Cc1ccc(/C=N/NC(=S)Nc2cccc(S(=O)(=O)N(C)C)c2)o1`, -10.5%; for `CCC(CC)C(=O)Nc1ccc(S(=O)(=O)Nc2nccs2)cc1`, 32.1% (active).

For the compound `OCCC1CN(Cc2ccccc2-c2ccco2)CCN1Cc1ccsc1` (stereo not drawn), the inhibition was -17.4%. `Cc1cccc(OCC(=O)Nc2ccc(C(=O)O)cc2NC(=O)COc2cccc(C)c2)c1`: the inhibition is -10.4%. The value for `CC(Oc1ccccc1)C(=O)Nc1c2c(nn1-c1ccccc1)CS(=O)C2` (stereo not drawn) was 30.2% (active); that for `Cc1ccc(S(=O)(=O)Nc2nc(CN3CCOCC3)nc3sc(C)c(C)c23)cc1` was -2.97%. Consider `CC(OC(=O)c1ccccc1NCCO)C(=O)Nc1ccnn1C(C)C` (stereo not drawn), for which the inhibition is -18.3%. For `CC1(C)O[C@@H]2[C@H](O1)[C@@H](COS(=O)(=O)O)O[C@H]2n1cnc2c(=O)[nH]cnc21` the value was 10.8%; for `CCN(CC(=O)Nc1cccc(S(=O)(=O)N2CCCCC2)c1)Cc1ccccc1`, 0.844%. The value for `O=C(Nc1ccc(S(=O)(=O)N2CCOCC2)cc1)c1ccc2ncsc2c1` was 16.7%; that for `Cc1cc(C(=O)NC2CCN(Cc3ccccc3)CC2)n[nH]1` was 74.1% (active). For `COc1cccc(NC(=O)COC(=O)/C=C/c2ccco2)c1` the value was 13.2%; for `Cc1ccc(S(=O)(=O)N2[C@@H](c3ccccc3F)C(C(=O)O)=CC[C@H]2c2ccc(Cl)cc2)cc1`, 16%.

Consider `CC(=O)c1ccc(S(=O)(=O)NCCC(=O)N2CCN(c3ccccn3)CC2)cc1`, for which the inhibition was -35%. For `CN(C)C(=O)N=NC(=O)N(C)C` the value was 6.75%; for `CC(C)CCN1CCN(C/C=C/c2ccco2)CC1CCO` (stereo not drawn), -9.65%.

Take `Cc1ccc(S(=O)(=O)N2CCC(C(=O)OCC(=O)N(C)c3ccccc3)CC2)cc1C`: the inhibition was -7.26%. The value for `OC(COc1ccc(F)cc1Cl)CN1CCc2ccccc2C1` (stereo not drawn) was 68.3% (active); that for `O=S(=O)(c1ccc(SCc2ccc(Br)cc2)nc1)N1CCOCC1` was -7.49%.

As for `CC1CN(CC(=O)NC(C)c2ccccc2)CC(C)O1` (stereo not drawn), the inhibition was 5.75%.

With `O=C(CSc1nc2ccccc2c(=O)n1CCCO)NC1CC1`, the inhibition is -4.48%. On to `Cc1ccc(C(=O)OCC(=O)NCc2cc(C)c(O)c(C)c2)cc1S(=O)(=O)N1CCCCC1`, for which the inhibition is 14.2%. For `COc1ccccc1CC(=O)NCCc1c[nH]c2ccccc12` the value was -11.6%. The value for `CCOc1cc(/C=C/C(=O)OCC(=O)NCCN2C(=O)CSC2=O)ccc1OCC(C)C` was 2.85%; that for `CCOc1ccc(NC(=O)Nc2cc(C)on2)cc1` was -12.8%. For `COC(=O)[C@]1(C)CCC[C@@]2(C)C3CC[C@]4(OC(C)=O)C[C@@]3(CCC21)CC4=NO` (stereo partly drawn) the value was 2.69%; for `N#Cc1ccc(C(c2nnnn2CCc2ccccc2)N2CCCCCC2)cc1` (stereo not drawn), -12.6%. In the case of `O=[N+]([O-])c1ccccc1OCCCCN1CCCCC1`, the inhibition is 93.9% (active).

On to `COc1cc(NC(=O)NCC2CCN(Cc3ccc(C)cc3)CC2)cc(OC)c1OC`, for which the inhibition was 33.3% (active).

Take `COc1ccc(C(=O)OC(C)C(=O)NC2CCCC2)cc1S(=O)(=O)N1CCOCC1` (stereo not drawn): the inhibition is -6.41%. For `O=C(O)c1ccccc1N=N/C(=N/Nc1cc(S(=O)(=O)O)ccc1O)c1ccccc1` the value was 28.3%; for `O=C1c2ccccc2S(=O)(=O)N1CC(O)Cn1c2ccccc2c2ccccc21` (stereo not drawn), 26.9%. `COc1cccc(CNS(=O)(=O)c2ccc3c(c2)CC(C)N3C(C)=O)c1` (stereo not drawn): the inhibition was -5.54%.

As for `CC1CCCC(NC(=O)c2cc(-c3ccncc3)nc3ccccc23)C1C` (stereo not drawn), the inhibition is -1.15%. Consider `CN(CC(=O)NC1CCN(Cc2ccccc2)CC1)S(=O)(=O)c1ccc(Cl)s1`, for which the inhibition was 68.5% (active). For `O=C(Cc1cccs1)N(CC1CCCO1)C1(C(=O)NC2CCCCC2)CCCCC1` (stereo not drawn) the value was 34% (active). The value for `CC(CCn1cccn1)NC(=O)CCc1nnc(CCc2ccccc2)o1` (stereo not drawn) was 3.4%; that for `CCc1ccccc1NC(=O)CN(C)C(=O)c1cc(C2CC2)nn1-c1ccccc1` was 2.39%. `CC(C)C(=O)Nc1c2c(nn1-c1ccccc1)CSC2`: the inhibition was 7.83%. For `CC(C)C(=O)Nc1cccc(NC(=S)NC(=O)C(c2ccccc2)c2ccccc2)c1` the value was -3.17%; for `CC(=O)N1C(=O)C2(Nc3ccccc3N2)c2ccccc21`, 34.2% (active); for `Cc1cnc(NC(=O)CSc2nnc(-c3ccccc3)n2Cc2ccccc2)s1`, 8.7%. For the compound `Cc1ccc2nc(-c3ccncc3)cc(C(=O)Nc3ccncc3)c2c1`, the inhibition is -15.6%. The value for `Cc1ccc(COC(=O)CN2C(=O)NC3(CCCC3)C2=O)cc1` was -1.94%; that for `CCN(CC)CCC(c1ccc2c(c1)OCO2)c1c(OC)cc(OC)c2c(-c3ccccc3)cc(=O)oc12` (stereo not drawn) was 13.4%; that for `O=C(NCCCN1CCN(c2ccc(F)cc2)CC1)Nc1ccc([N+](=O)[O-])cc1` was 45.2% (active). For `Cn1c(SCC(=O)Nc2ccc(Br)cc2F)nnc1-c1ccco1` the value was 31% (active); for `Nn1c(SCC(=O)NC2CCCC2)nnc1-c1ccccc1F`, -13.5%.

As for `O=C(NCC(c1cccs1)N1CCOCC1)c1cc(Cl)ccc1[N+](=O)[O-]` (stereo not drawn), the inhibition was 11.5%.

As for `Cc1c(CC(=O)N2CCN(C(=O)C3COc4ccccc4O3)CC2)c(=O)oc2c(O)c(O)ccc12` (stereo not drawn), the inhibition was 60% (active). For `O=C(Cn1[nH]c(=O)c2ccccc2c1=O)Nc1cccc(-c2nnc3n2CCCCC3)c1` the value was -20.7%; for `O=C(CC1SC(N2CCCC2)=NC1=O)Nc1ccc(C(=O)NCCc2ccc(F)cc2)cc1` (stereo not drawn), -4.16%; for `CCN(CC(=O)Nc1c(F)cccc1F)C(=O)c1ccc(Sc2nncn2C)c([N+](=O)[O-])c1`, -7.81%. For `COC(=O)c1ccc(NS(=O)(=O)c2cc3c4c(c2)C(C)C(=O)N4CCC3)cc1` (stereo not drawn) the value was 4.01%. For `Cc1ccc(C)c(NS(=O)(=O)c2ccc(OCC(=O)NCc3cccnc3)cc2)c1`, the inhibition is 42.3% (active). Turning to `Cc1cc(Br)ccc1NC(=O)CN(C)C(=O)CN1C(=O)NC2(CCCC2)C1=O`, the inhibition was 7.4%.

For the compound `CNS(=O)(=O)c1cccc(C(=O)OCC(=O)N2c3ccccc3NC(=O)C2(C)C)c1`, the inhibition was -3.21%. For `COc1ccc(-c2cc(C(=O)NCCCN3CCCC3=O)c3ccccc3n2)cc1OC` the value was 13.7%; for `COc1ccc(C(=O)Oc2ccc(-c3nnco3)cc2)cc1S(=O)(=O)N1CCOCC1`, 14.7%; for `CCN(CC(=O)Nc1ccc(OC)cc1)C(=O)CSCc1ccc(C)cc1`, 7.06%.

`O=C(c1cc(-c2ccco2)nc2ccccc12)N(Cc1nnc(-c2ccc(Cl)cc2)o1)C1CC1`: the inhibition was -3.48%. For `CC1CCc2sc(C(=O)NCC(c3ccco3)N3CCCCC3)cc2C1` (stereo not drawn) the value was -22%; for `CC(=C/c1ccccc1)/C=N/NC(=O)c1cc(C)oc1C`, 36.9% (active); for `Cc1ccc(OCCC(=O)Nc2ccc(S(=O)(=O)Nc3nccs3)cc2)cc1`, 23.7%.

For `Cc1cc(C)nc(NC(=O)C(C)N2C(=O)c3ccccc3C2=O)n1` (stereo not drawn), the inhibition was 35.4% (active). For `COc1ccccc1CNC(=O)CCCN1C(=O)NC2(CCCC2)C1=O` the value was 0.109%.

With `CNC(=O)C1CC(=O)N(c2ccc(OCC(=O)Nc3ccccc3C)cc2)C1` (stereo not drawn), the inhibition is 12.9%.

Regarding `CN(C)S(=O)(=O)c1ccc(Cl)c(NC(=O)COC(=O)CC(NC(N)=O)c2ccc(Cl)cc2)c1` (stereo not drawn), the inhibition was 8.54%. The value for `CC(C)C(NC(=O)c1c(F)cccc1F)C(=O)NCc1ccncc1` (stereo not drawn) was -6.22%.
